Active and inactive are the calls of the source. Rule for the calls: active = hit-call score of the fitted dose curve at least 0.9, where 1 is the maximum; inactive = score below 0.9.
read-out: Fatty Acid-Binding Protein 1 (FABP1), FABP1 (gene 2168); assay: LTEA_HepaRG_FABP1: Life Technologies and Expression Analysis (LTEA) Assay for Fatty Acid-Binding Protein 1 (FABP1) using HepaRG (AID 2283494); settings: mRNA level, 48 h; actives raise or lower the signal
Procedure: LTEA_HepaRG is a cell based, multiplexed-readout assay that uses HepaRG, a human liver cell line, with measurements taken at 48 hours after chemical dosing on a 96-well plate.LTEA_HepaRG_FABP1 is one of 102 assay component(s) measured in the LTEA HepaRG cell culture assay. It is a marker of Steatosis.Data from the assay component LTEA_HepaRG_FABP1 was analyzed into 1 endpoint. This assay endpoint, LTEA_HepaRG_FABP1, was analyzed with bidirectional fitting relative to DMSO as the negative control and baseline of activity. Using a type of inducible reporter, measures of mRNA induction for gain or loss-of-signal activity can be used to understand regulation of transcription factor activity. To generalize the intended target to other relatable targets, this assay endpoint is annotated to the transporter intended target family, where the subfamily is fatty acid carrier protein.
A total of 1060 chemcials from the ToxCast library were tested in eight-point concentration-response experiments. Cell culture and cytotoxicity assays were conducted at Thermo Fisher Scientific's Custom Services facility (Madison, WI). A single lot of human HepaRG cells (Thermo Fisher Scientific, Frederick, MD) was used for the cell culture experiments. 96-well format collagen type I coated plates of human HepaRG cells were prepared using established methods. Briefly, cryopreserved HepaRG cells were thawed, plated at a density of approximately 100,000 cells/well in HepaRG Thaw, Plate, and General Purpose media (HPRG770, Thermo Fisher Scientific), and incubated for 48 hours. 0.5% DMSO was selected as vehicle control to balance the requisite need of DMSO in HepaRG cultures to maintain differentiation (for example, baseline metabolism, proportions of hepatocytes vs. cholangiocytes), while enabling further hepatic receptor pathway activation (for example, PXR and CAR) in response to chemical exposure. 48 hours after plating, the culture medium was replaced with HepaRG Serum-Free Incudtion Media. Cells were exposed to each test chemical in duplicate and maintained in CO2 incubators for another 48 hours. Chemical plates were thawed to room temperature and 200x concentrations of treatment groups were prepared. 8-point conentration-reponse curves were made with the highest exposure at 100 uM, followed by half-log dilutions, all in 0.5% DMSO. Each test plate contained variouse controls, induction positive controls (1mM phenobarbital), cytotoxicity positive controls ([…] aflatoxin B1), vehicle controls (0.5% DMSO), and total lysis controls (0.5% DMSO). Cell morphology images were taken using an Essen IncuCyte FLR automated microscope, with six 96-well plates imaged in about 24 minutes. Images were captured and exported and JPEG files. Spent culture media was transfered to black-well plates for the LDH assay, and remaining media was sorted at -80 C for later use. Cells were treated with RLT buffer and frozen until shipped for gene expression analysis. Total RNA was isolated from the cell suspension in 75 uL of Buffer RLT (Qiagen, Germantown, MD 20874) by Quintiles/Expression Analysis (Durham, NC) using a custom isolation procedure. Total RNA from each plate well was transferred to a preamplification plate. Fluidigm's 96.96 Dynamic ArrayTM (Fluidigm, Amsterdam, the Netherlands) technology was used for gene expression analyses by quantitative reverse transcription polymerase chain reaction (qRT-PCR, performed by Quintiles/Expression Analysis, Durham, NC)89. Standard TaqManTM Assays (Applied Biosystems/ThermoFisher Scientific, Foster City, CA) were used to assess the expression of 93 genes selected based on their selectivity and sensitivity to important hepatic receptors known to be modulated by environmental chemicals; importance in human hepatocyte functionality; and hepatotoxicity. […]

SMILES	AC50	outcome
C=C(C)CN(CC)c1c([N+](=O)[O-])cc(C(F)(F)F)cc1[N+](=O)[O-]	50 µM (active)	
CCN(CC)c1nc(C)cc(OP(=S)(OC)OC)n1	50 µM (active)	
CC(C)NC(=O)N1CC(=O)N(c2cc(Cl)cc(Cl)c2)C1=O	13.2 µM (active)	
Cc1cc(C)nc(Nc2ccccc2)n1		inactive
CC1(C)C(C=C(Cl)Cl)C1C(=O)OC(C#N)c1cccc(Oc2ccccc2)c1 (stereo not given)		inactive
O=C(Nc1ccccc1-c1ccc(Cl)cc1)c1cccnc1Cl	33.9 µM (active)	
COc1cc(OC)nc(NC(=O)NS(=O)(=O)c2ncccc2OCC(F)(F)F)n1		inactive
COCc1cnc(C2=NC(C)(C(C)C)C(=O)N2)c(C(=O)O)c1 (stereo not given)		inactive
CCNC(=O)NC(=O)C(C#N)=NOC		inactive
Cc1ccc(N=CN(C)C=Nc2ccc(C)cc2C)c(C)c1		inactive
CC(C)(C)C(=O)C(Oc1ccc(Cl)cc1)n1cncn1 (stereo not given)	50 µM (active)	
CC(C)Nc1nc(Cl)nc(NC(C)C)n1	19.2 µM (active)	
CC1(C)CCC(=Cc2ccc(Cl)cc2)C1(O)Cn1cncn1 (stereo not given)	4.41 µM (active)	
C=CCOC(=O)C(C)(C)OC(=O)c1cc(-n2c(=O)cc(C(F)(F)F)n(C)c2=O)ccc1Cl		inactive
Cc1cnc(C2=NC(C)(C(C)C)C(=O)N2)c(C(=O)O)c1 (stereo not given)		inactive
N#CN=C1SCCN1Cc1ccc(Cl)nc1		inactive
CN=C=S		inactive
COCC(C)N(C(=O)CCl)c1c(C)csc1C (stereo not given)	50 µM (active)	
Cc1c(COC(=O)[C@@H]2[C@H](/C=C(\Cl)C(F)(F)F)C2(C)C)cccc1-c1ccccc1	35 µM (active)	
Cn1c(-c2ccccc2)cc(-c2ccccc2)[n+]1C	21.9 µM (active)	

SMILES	AC50	outcome
CC(C)=CC1C(C(=O)OCc2coc(Cc3ccccc3)c2)C1(C)C (stereo not given)		inactive
Nc1c(Cl)c(F)nc(OCC(=O)O)c1Cl		inactive
CCCN(CC)CC1COC2(CCC(C(C)(C)C)CC2)O1 (stereo not given)		inactive
CO/N=C(/C1=NOCCO1)c1ccccc1Oc1ncnc(Oc2ccccc2Cl)c1F	19.8 µM (active)	
CCN(CC)C(=O)C(C)Oc1cccc2ccccc12 (stereo not given)	70.4 µM (active)	
CC1(C)C(C(=O)OC(C#N)c2cccc(Oc3ccccc3)c2)C1(C)C (stereo not given)		inactive
CN/C(=N\[N+](=O)[O-])NCc1cnc(Cl)s1	33.4 µM (active)	
Clc1nc(Cl)nc(Nc2ccccc2Cl)n1		inactive
CNC(=O)Oc1cccc2ccccc12		inactive
CCSC(=O)N1CCCCCC1		inactive
CCCC(=NOCC)C1=C(O)CC(CC(C)SCC)CC1=O (stereo not given)		inactive
CCOC(=O)C(C)OC(=O)c1cc(Oc2ccc(C(F)(F)F)cc2Cl)ccc1[N+](=O)[O-] (stereo not given)	14.5 µM (active)	
CCOc1nc(F)cc2nc(S(=O)(=O)Nc3c(Cl)cccc3Cl)nn12		inactive
Nc1cnn(-c2ccccc2)c(=O)c1Cl		inactive
COP(=S)(OC)Oc1ccc([N+](=O)[O-])c(C)c1		inactive
Nc1c(Cl)c(Cl)nc(C(=O)O)c1Cl		inactive
CCCCC(C#N)(Cn1cncn1)c1ccc(Cl)cc1 (stereo not given)	13.1 µM (active)	
Clc1cccc(C(Cl)(Cl)Cl)n1		inactive
CCOP(=S)(OCC)Oc1nc(Cl)n(C(C)C)n1		inactive
COP(=S)(OC)SCn1nnc2ccccc2c1=O		inactive

From PubChem BioAssay (EPA / NIEHS)
